Screens: PubChem BioAssay, National Center for Advancing Translational Sciences (NCATS)
DT40 TDP1 no CPT: qHTS for Inhibitors of human tyrosyl-DNA phosphodiesterase 1 (TDP1): qHTS in cells in absence of CPT; DT40 Tdp1-/- hTDP1 cells, no CPT, ATP luminescence, 48 h; Potency, µM (highest dose often 46.2 µM), inactives show at the highest dose activity change, negative = growth inhibition, actives largely listed as inhibitors; 15% of 420,000 active; also: potency is read from the fitted curve at half-maximal effect; % is scaled to controls: 0 for no effect and ±100 for the full control effect; nearly all actives have a fitted effect of over 55% in size
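Growth kinetics read by CellTiter-Glo luminescence after ≥48 hr at 37 °C. Cells: DT40 Tdp1-/- stably carrying human TDP1, 400 per well, compound exposure in the absence of CPT (DMSO vehicle).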
IL1B secr inh: blocks inflammasome-driven IL-1 beta release. 4.7% of 360,000 active. THP-1 LPS/ATP IL-1B secretion, AlphaLISA, 16 h; stronger effect = lower value. activity change, % at 57.5 µM; in the data active = activity change below about -50%; inconclusive = mostly about -30% to -49%; also: % is scaled to controls: 0 for no effect and ±100 for the full control effect
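Secreted IL-1B measured by AlphaLISA bead assay after 16 h compound exposure of THP-1 cells; compounds (final up to 57.5 uM) added 1 h before LPS (250 ng/mL) and ATP (1.25 mM) stimulation; lower signal means less secretion.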
ClpP mod: qHTS Assay for Activators of ClpP; ATP-dependent Clp protease proteolytic subunit (Bacillus subtilis (strain 168)), P80244; purified B. subtilis ClpP, FRET peptide cleavage, 20 min; Potency, µM (doses to about 57.5 µM), inactives show at the top dose activity change, negative = active; 1.9% of 340,000 active; AID 651965, 2013; active = well fitted falling curve with a large enough effect; inconclusive = small, poorly fitted or top-dose-only effect; inactive = no such curve, though single readings can be large or run the other way; also: potency is read from the fitted curve at half-maximal effect; the source files actives as falling curves though it sought activators and does not explain the sign; nearly all actives have a fitted effect of over 65% in size
Target sequence (P80244 whole entry, looked up): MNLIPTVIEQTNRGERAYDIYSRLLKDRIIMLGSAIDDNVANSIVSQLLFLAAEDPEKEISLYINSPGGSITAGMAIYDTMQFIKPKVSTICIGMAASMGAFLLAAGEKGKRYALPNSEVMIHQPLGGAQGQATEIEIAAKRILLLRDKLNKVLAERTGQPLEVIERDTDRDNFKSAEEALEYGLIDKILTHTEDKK
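ClpP 10 microg/mL final, pH 8 Tris/KCl buffer with BSA, glycerol, Tween-20; compound pinned in; FRET-FV substrate; RT 20 min; Ex320/Em430; ΔFRET vs ADEP 5.8 microM, DMSO, no enzyme.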
DRD3 antagonist: antagonists of human D3 dopamine receptor; P35462; D3R cells, DiscoveRx beta-arrestin luminescence, antagonist mode; stronger effect = lower value; 2.5% of 360,000 active; max response, negative = inhibition, %; AID 652054; in the data active = max response below about -50%; inconclusive = no clear call, values can overlap the other calls; also: % is scaled to controls: 0 for no effect and ±100 for the full control effect
Target sequence (P35462 whole entry, looked up): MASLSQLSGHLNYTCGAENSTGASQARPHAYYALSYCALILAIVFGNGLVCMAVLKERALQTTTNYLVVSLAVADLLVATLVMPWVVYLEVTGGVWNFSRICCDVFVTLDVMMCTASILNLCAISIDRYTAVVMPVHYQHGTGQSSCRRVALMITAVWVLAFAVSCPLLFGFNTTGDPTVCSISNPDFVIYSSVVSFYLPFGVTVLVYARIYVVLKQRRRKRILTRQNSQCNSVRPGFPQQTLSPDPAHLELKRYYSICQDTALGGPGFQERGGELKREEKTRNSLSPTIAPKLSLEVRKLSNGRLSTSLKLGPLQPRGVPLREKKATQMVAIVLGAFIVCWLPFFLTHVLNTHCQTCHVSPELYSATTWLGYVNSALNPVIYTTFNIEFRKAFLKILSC
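Cells plated overnight at 1500 cells/well, then exposed to library compounds with dopamine controls for 90 minutes at 37 degrees C. DiscoveRx reagent added for 30–60 minutes at room temperature; luminescence read, quantitative HTS format.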
DT40 TDP1 CPT: growth inhibition of DT40 Tdp1-/-;hTDP1 cells with camptothecin (screen for TDP1 inhibitors); chicken DT40 Tdp1-/-;hTDP1 cells + 20 nM CPT, ATP luminescence, 48 h; Potency, µM (series often up to 46.2 µM), inactives show at the highest dose activity change, negative = growth inhibition, most hits filed as inhibitors; 12% of 420,000 active; AID 686979; also: potency is read from the fitted curve at half-maximal effect; % is scaled to controls: 0 for no effect and ±100 for the full control effect; nearly all actives have a fitted effect of over 55% in size
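Chicken DT40 Tdp1-/- cells stably complemented with human TDP1 were seeded at 400 cells/well in medium containing 20 nM camptothecin, exposed to pin-transferred compounds, and grown at 37 °C for at least 48 hr. Viability was read as ATP luminescence.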
DRD3 agonist: activates the human D3 dopamine receptor; P35462; max activation, %; D3R DiscoveRx beta-arrestin cells, luminescence, 90 min; 0.58% of 410,000 active; in the data active = max activation above about 30%; also: 0% is about no effect
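Agonist-mode cell screen: cells plated at 1500/well and incubated overnight at 37 °C, then exposed to library compounds for 90 min at 37 °C. Detection reagent was added for 30–60 min at room temperature, and luminescence was read.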
Starred values were filed as active, the others as inactive; ? = inconclusive; / = no result shown; [ ] = remark or other dose. Sampled rows, rich in hits. Any-hit rate of the full collection: about 21%. Unless noted, calls follow the shape of the dose curve; as a rule, active = well fitted inhibition curve with a large enough effect; inconclusive = small, poorly fitted or top-dose-only effect; inactive = flat fitted curve, though single readings scatter.

SMILES	DT40 TDP1 no CPT	IL1B secr inh	ClpP mod	DRD3 antagonist	DT40 TDP1 CPT	DRD3 agonist
CC(=O)Nc1ccc(/C=C/c2sc3ccccc3[n+]2CCCCI)cc1	?	/	2.3%	/	?	/
O=C(N/N=C/c1cccc([N+](=O)[O-])c1)c1ccccc1-n1cccc1	?	-6.6	/	13.2	-4.4%	0.8
CC12CC(NC(=O)N1c1cccc(C(=O)Nc3ncn[nH]3)c1)c1ccccc1O2 (centres undefined)	-3.2%	-68.0*	0.0%	-5.9	1.4%	4.1
O=c1c2ccccc2nc(/C=C/c2ccc(Br)cc2)n1CCCO	20.6µM*	?	13.2%	20.9	23.1µM*	-7.6
CCCCN(C)CCCNC(=O)c1ccc2c(c1)N(CC)C(=O)c1ccccc1S2=O (centres undefined)	2.9%	0.5	-2.9%	-83.7*	1.7%	-38.6
COc1ccc(NC(=O)c2cccc3c2C(=O)N(C2CCCCC2)C3)cc1	18.4µM*	-28.1	0.7%	3.7	18.4µM*	3.2
O=C(CSc1ccc(-c2nc3ccccc3[nH]2)cn1)Nc1ccc(S(=O)(=O)N2CCCC2)cc1	13µM*	-8.3	20µM*	36.1	?	6.4
COc1ccc(N2CCN(c3nc4ccc(C(=O)c5ccccc5)cc4n4cnnc34)CC2)cc1	-96.1%	/	-1.3%	/	16.4µM*	2.5
CCOC(=O)N1CCC(N2CCCC(C(=O)c3cc(F)ccc3OC)C2)CC1 (centres undefined)	?	-10.2	/	-67.6*	-10.9%	-18.8
Cc1c(C(=O)Nc2ccc3c4c(cccc24)CC3)cccc1[N+](=O)[O-]	16.4µM*	47.0	3.4%	10.9	?	-1.0
CCCCCCCCN1C(=O)[C@H](CC(=O)NCCCOC)C[C@@]2(C(=O)OCC)CCCC=C12	11.6µM*	?	-2.9%	5.9	23.1µM*	-1.6
CCCCN(Cc1cc2cc(OC)ccc2[nH]c1=O)C(=O)c1ccccn1	?	11.0	20µM*	-14.0	?	-15.1
COc1ccc(N(C(=O)c2cc3ccccc3oc2=O)C2C=CS(=O)(=O)C2)cc1 (centres undefined)	1.4%	?	/	-5.4	-5.6%	-1.9
CC(Oc1ccccc1)C(=O)Nc1ccccc1C(=O)OCc1cc(=O)n2nc(C(C)C)sc2n1 (centres undefined)	20.6µM*	/	?	/	?	11.5
CC1CCC2C(C)(C)C3CC12CC[C@]3(C)O (some centres undefined)	-11.3%	/	/	/	-11.6%	/
CC(C)Cn1c(=O)c2sccc2n2c(CCCC(=O)Nc3ccc(Cl)cc3)nnc12	18.4µM*	/	-13.4%	/	?	-9.9
Cc1[nH]n(-c2ccccc2)c(=O)c1N=Nc1ccccc1C(=O)O	?	31.0	-1.2%	247.9	?	19.1
O=C(NCCc1ccccc1)c1ccc(-c2ccccc2C(F)(F)F)o1	?	-58.6*	?	0.0	9.2µM*	-40.4
COC(=O)c1ccccc1Sc1ncnc2onc(C)c12	?	-102.8*	/	?	14.6µM*	-8.2
O=C(Cn1c(=O)cnc2ccccc21)N1CCN(S(=O)(=O)c2cccc([N+](=O)[O-])c2)CC1	2.5%	-5.7	-0.6%	4.4	-16.6%	-0.4
CCCCNC(=O)C1CC(c2cccc([N+](=O)[O-])c2)=NO1 (centres undefined)	-14.7%	-0.1	1.9%	-23.3	-10.2%	4.1
Cc1ccc(CNC(=O)/C=C/c2ccc(S(=O)(=O)N3CCOCC3)cc2)cc1	-28.4%	-6.2	1.1%	5.7	-3.1%	1.4
COc1ccc(C(=O)NCCN(C)C)c2nc3ccccc3cc12	0.164µM*	-99.2*	1.6%	5.2	0.184µM*	-0.3
CCOc1cnn(-c2cc(Oc3ccc(C)cc3)ncn2)c(=O)c1Cl	-24.8%	-1.3	1.9%	-24.3	1.9%	3.6
CCC1CCCCN1S(=O)(=O)c1ccccc1 (centres undefined)	?	16.6	/	-17.0	?	-10.2
SMILES	DT40 TDP1 no CPT	IL1B secr inh	ClpP mod	DRD3 antagonist	DT40 TDP1 CPT	DRD3 agonist
Cc1ccc(S(=O)(=O)NCc2ccccc2)cc1C(=O)N1CC(C)CC(C)C1 (centres undefined)	18.4µM*	6.5	2.0%	11.6	?	2.0
CCCCCCCCNCCS(=O)(=O)NN1CCOCC1	-1.8%	-4.5	-1.8%	35.6	5.1%	-30.1
CCOc1ccc(NC(=O)CN(C)C(=O)c2ccc3[nH]c4c(c3c2)CC(C)CC4)cc1OCC (centres undefined)	-29.6%	-2.7	0.8%	-6.2	?	5.9
CCOc1ccc(NC(=O)C2CCN(S(=O)(=O)c3c(C)noc3/C=C/c3ccco3)CC2)cc1	?	/	-6.1%	/	-18.2%	-2.0
COc1ccccc1/C=C/C1(C(=O)NC2CCCC2)CC(=O)N1c1ccc(C)cc1 (centres undefined)	23.1µM*	-11.8	-2.8%	-24.2	?	-3.5
CC(N)c1csc(NC(=O)c2cc(C(C)(C)C)nn2Cc2ccccc2)n1 (centres undefined)	20.6µM*	-55.3*	-1.0%	-12.0	18.4µM*	-3.8
CC(=O)c1cccc(Nc2ccc3cc(S(=O)(=O)N4CCCC4)ccc3n2)c1	?	/	0.0%	/	?	7.6
COc1cccc(Cn2cc(C(=O)NCCN(C)C)nn2)c1	-16.2%	-20.4	1.9%	14.0	10.4%	7.7
c1ccc2c(-c3nc4ccccc4[nH]3)cccc2c1	4.61µM*	34.9	4.7%	8.2	9.2µM*	7.7
O=C(NNc1ccccc1F)c1cccs1	?	/	0.1%	/	-20.0%	/
O=C(CCC(=O)Nc1ccc(F)cc1)N/N=C/c1cccnc1	0.4%	-0.4	/	8.3	-3.0%	3.5
C#CCOc1c(Cl)cc(/C=C2/C(=O)ON=C2C)cc1OCC	?	10.7	-2.3%	9.3	?	2.4
COc1ccc(CC(=O)N(Cc2cc3cc(OC)ccc3[nH]c2=O)C(C)C)cc1	?	11.6	31.6µM*	27.8	?	17.6
CCS(=O)(=O)N1CCc2cc(C(=O)Nc3cccc(NC(C)=O)c3)ccc21	?	/	-0.8%	/	?	8.5
CSc1ncnc2c1ncn2CCCNCc1ccc2c(c1)OCO2	-16.0%	11.9	0.3%	7.2	3.1%	-5.3
O=[N+]([O-])/C(C(Cl)=C(Cl)Cl)=C(/Sc1ccccc1)N1CCCCC1	13µM*	-88.7*	-0.1%	11.8	?	8.5
Cc1cccc(C2c3[nH]c4ccccc4c3CCN2C(=O)c2cc(CC(C)C)[nH]c(=O)n2)n1 (centres undefined)	?	2.9	-3.2%	4.6	?	-0.3
CC(C)CCSc1nnc2n(-c3ccccc3)c(=O)c3c4c(sc3n12)CC(C)CC4 (centres undefined)	-18.9%	/	-1.7%	/	-15.6%	0.5
